Experimental data published in the supplement of paper PMC8253809.

Key:
Assay in all cases: growth inhibition (% activity, log2 RLU normalised to DMSO / staurosporine); higher = more growth inhibition
Conditions in all cases: 33 µM
DIPGX29 = tested on: DIPGX29 (H3.3 K27M diffuse intrinsic pontine glioma line)
Procedure, shortened: (§1)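 In triplicate, pHGG cell lines and H9-derived neural stem cells were treated for 7 days at 37 °C, 5% CO2 with approved drugs at a single final concentration of about 33 μM, added by pin tool. CellTiter-Glo luminescence, after log2 transformation, was normalised on each plate to % activity between solvent and positive control wells. Growth inhibition is reported as the median across replicates.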

DIPGX37 = tested on: DIPGX37 (H3.3 K27M diffuse intrinsic pontine glioma line)
Procedure, shortened: as §1

DIPGX7 = tested on: DIPGX7 (H3.3 K27M diffuse intrinsic pontine glioma line)
Procedure, shortened: as §1

DIPGX9 = tested on: DIPGX9 (diffuse intrinsic pontine glioma line)
Procedure, shortened: as §1

HGGX39 = tested on: HGGX39 (paediatric high-grade glioma line)
Procedure, shortened: as §1

HGGX6 = tested on: HGGX6 (H3.3 G34R paediatric high-grade glioma line)
Procedure, shortened: as §1

HNSC = tested on: HNSC
Procedure, shortened: as §1

SUDIPGIV = tested on: SUDIPGIV (diffuse intrinsic pontine glioma line)
Procedure, shortened: as §1

SUDIPGVI = tested on: SUDIPGVI (diffuse intrinsic pontine glioma line)
Procedure, shortened: as §1

SUDIPGXIII = tested on: SUDIPGXIII (diffuse intrinsic pontine glioma line)
Procedure, shortened: as §1

In the case of CC[C@H](C)C[C@H](C)CCCCCCCCC(=O)N[C@H]1C[C@@H](O)[C@@H](NCCN)NC(=O)[C@@H]2[C@@H](O)CCN2C(=O)[C@H]([C@H](O)CCN)NC(=O)[C@H]([C@H](O)[C@@H](O)c2ccc(O)cc2)NC(=O)[C@@H]2C[C@@H](O)CN2C(=O)[C@H]([C@@H](C)O)NC1=O, the growth inhibition (DIPGX29) is reported as -0.204%, the growth inhibition (DIPGX37) is reported as -0.0661% and the growth inhibition (DIPGX7) is reported as 3.78%. For the same compound, the growth inhibition (DIPGX9) was 1.06%, the growth inhibition (HGGX39) was 2.93% and the growth inhibition (HGGX6) was -1.44%. The growth inhibition (HNSC) was 7.21%, the growth inhibition (SUDIPGIV) was -1.11% and the growth inhibition (SUDIPGVI) was -4.4%. It also gave a growth inhibition (SUDIPGXIII) of 0.336%.
Compound CCCCC(=O)N(Cc1ccc(-c2ccccc2-c2nnn[nH]2)cc1)[C@H](C(=O)O)C(C)C has a growth inhibition (DIPGX29) of -2.21%, a growth inhibition (DIPGX37) of -1.28% and a growth inhibition (DIPGX7) of -0.538%. For the same compound, the growth inhibition (DIPGX9) was -0.058%, the growth inhibition (HGGX39) was -2.05% and the growth inhibition (HGGX6) was -0.244%. The growth inhibition (HNSC) was -3.37%, the growth inhibition (SUDIPGIV) was 4.24% and the growth inhibition (SUDIPGVI) was -0.599%. For the same compound, the growth inhibition (SUDIPGXIII) was -8.43%.
Work on COC(=O)N/N=C/c1c[n+]([O-])c2ccccc2[n+]1[O-] yielded a growth inhibition (DIPGX29) of 2.48%, a growth inhibition (DIPGX37) of 4.18% and a growth inhibition (DIPGX7) of 1.83%. The growth inhibition (DIPGX9) was 0.689%, the growth inhibition (HGGX39) was 2.31% and the growth inhibition (HGGX6) was 0.191%. It also gave a growth inhibition (HNSC) of 4.92%, a growth inhibition (SUDIPGIV) of 3% and a growth inhibition (SUDIPGVI) of 5.18%. It also gave a growth inhibition (SUDIPGXIII) of -3.09%.
Work on CN[C@@H]1[C@H](O)[C@H](NC)[C@H]2O[C@@]3(O)C(=O)C[C@@H](C)O[C@H]3O[C@@H]2[C@H]1O yielded a growth inhibition (DIPGX29) of 1.24%, a growth inhibition (DIPGX37) of 1.47% and a growth inhibition (DIPGX7) of 0.532%. It also gave a growth inhibition (DIPGX9) of 2.81%, a growth inhibition (HGGX39) of 1.18% and a growth inhibition (HGGX6) of -0.547%. For the same compound, the growth inhibition (HNSC) was 3.02%, the growth inhibition (SUDIPGIV) was 0.676% and the growth inhibition (SUDIPGVI) was 2.4%. The growth inhibition (SUDIPGXIII) was 0.316%.
For CCCOc1ccc(C(=O)OCCN(CC)CC)cc1N, the growth inhibition (DIPGX29) was -3.81%, the growth inhibition (DIPGX37) was -2.51% and the growth inhibition (DIPGX7) was 0.125%. For the same compound, the growth inhibition (DIPGX9) was -2.19%, the growth inhibition (HGGX39) was 6.15% and the growth inhibition (HGGX6) was 3.2%. It also gave a growth inhibition (HNSC) of 4.12%, a growth inhibition (SUDIPGIV) of -0.212% and a growth inhibition (SUDIPGVI) of -1.94%. The growth inhibition (SUDIPGXIII) was 0.093%.
In the case of NCC(=O)CCC(=O)O, the growth inhibition (DIPGX29) is reported as -0.565%, the growth inhibition (DIPGX37) is reported as 0.832% and the growth inhibition (DIPGX7) is reported as -1.28%. It also gave a growth inhibition (DIPGX9) of 0.54%, a growth inhibition (HGGX39) of 0.759% and a growth inhibition (HGGX6) of 1.54%. It also gave a growth inhibition (HNSC) of -1.87%, a growth inhibition (SUDIPGIV) of 0.45% and a growth inhibition (SUDIPGVI) of 0.00902%. It also gave a growth inhibition (SUDIPGXIII) of 0.537%.
Nc1ncnc2c1ncn2[C@@H]1O[C@H](COP(=O)(O)OP(=O)(O)OP(=O)(O)O)[C@@H](O)[C@H]1O was tested, and the growth inhibition (DIPGX29) was 1.45%, the growth inhibition (DIPGX37) was 3.53% and the growth inhibition (DIPGX7) was 0.965%. The growth inhibition (DIPGX9) was 2.77%, the growth inhibition (HGGX39) was 1.53% and the growth inhibition (HGGX6) was 2.37%. For the same compound, the growth inhibition (HNSC) was 1.17%, the growth inhibition (SUDIPGIV) was 0.305% and the growth inhibition (SUDIPGVI) was 3.67%. It also gave a growth inhibition (SUDIPGXIII) of 1.19%.
OC1(c2ccc(Cl)c(C(F)(F)F)c2)CCN(CCCC(c2ccc(F)cc2)c2ccc(F)cc2)CC1 was tested, and the growth inhibition (DIPGX29) was 22.5%, the growth inhibition (DIPGX37) was -5.49% and the growth inhibition (DIPGX7) was 5.28%. It also gave a growth inhibition (DIPGX9) of -1.11%, a growth inhibition (HGGX39) of 4.1% and a growth inhibition (HGGX6) of 4.08%. It also gave a growth inhibition (HNSC) of 71.6%, a growth inhibition (SUDIPGIV) of 4.36% and a growth inhibition (SUDIPGVI) of -7.48%. For the same compound, the growth inhibition (SUDIPGXIII) was 51.7%.
Compound CCCc1nc2c(C)cc(-c3nc4ccccc4n3C)cc2n1Cc1ccc(-c2ccccc2C(=O)O)cc1 has a growth inhibition (DIPGX29) of -1.54%, a growth inhibition (DIPGX37) of -0.467% and a growth inhibition (DIPGX7) of -0.895%. The growth inhibition (DIPGX9) was -0.132%, the growth inhibition (HGGX39) was -1.04% and the growth inhibition (HGGX6) was -1.06%. For the same compound, the growth inhibition (HNSC) was -0.614%, the growth inhibition (SUDIPGIV) was -2.37% and the growth inhibition (SUDIPGVI) was 0.572%. The growth inhibition (SUDIPGXIII) was -1.14%.
For N=C(N)c1ccc(OCCCCCOc2ccc(C(=N)N)cc2)cc1, the growth inhibition (DIPGX29) was 12.3%, the growth inhibition (DIPGX37) was -2.71% and the growth inhibition (DIPGX7) was 16.9%. For the same compound, the growth inhibition (DIPGX9) was 13.9%, the growth inhibition (HGGX39) was 42.9% and the growth inhibition (HGGX6) was 20.2%. The growth inhibition (HNSC) was 43.6%, the growth inhibition (SUDIPGIV) was 45% and the growth inhibition (SUDIPGVI) was 44.2%. It also gave a growth inhibition (SUDIPGXIII) of 16.5%.
In the case of C[C@]12C=CC(=O)C=C1CC[C@@H]1[C@@H]2C(=O)C[C@@]2(C)[C@H]1CC[C@]2(O)C(=O)CO, the growth inhibition (DIPGX29) is reported as -2.83%, the growth inhibition (DIPGX37) is reported as -1.18% and the growth inhibition (DIPGX7) is reported as -0.368%. It also gave a growth inhibition (DIPGX9) of -2.35%, a growth inhibition (HGGX39) of -1.89% and a growth inhibition (HGGX6) of -3.12%. The growth inhibition (HNSC) was -4.28%, the growth inhibition (SUDIPGIV) was -3.78% and the growth inhibition (SUDIPGVI) was -6.66%. It also gave a growth inhibition (SUDIPGXIII) of 1.72%.
N=C(N)c1ccc2cc(OC(=O)c3ccc(N=C(N)N)cc3)ccc2c1 showed a growth inhibition (DIPGX29) of -0.193%, a growth inhibition (DIPGX37) of -3.07% and a growth inhibition (DIPGX7) of -0.0416%. The growth inhibition (DIPGX9) was -0.893%, the growth inhibition (HGGX39) was -0.167% and the growth inhibition (HGGX6) was 1.06%. For the same compound, the growth inhibition (HNSC) was 2.26%, the growth inhibition (SUDIPGIV) was 1.8% and the growth inhibition (SUDIPGVI) was 0.556%. The growth inhibition (SUDIPGXIII) was -0.295%.
Work on Cc1cc(N)c2ccccc2[n+]1CCCCCCCCCC[n+]1c(C)cc(N)c2ccccc21 yielded a growth inhibition (DIPGX29) of 39.6%, a growth inhibition (DIPGX37) of 46.2% and a growth inhibition (DIPGX7) of 35.4%. It also gave a growth inhibition (DIPGX9) of 41.1%, a growth inhibition (HGGX39) of 55.5% and a growth inhibition (HGGX6) of 36.2%. The growth inhibition (HNSC) was 57.8%, the growth inhibition (SUDIPGIV) was 50% and the growth inhibition (SUDIPGVI) was 50.9%. The growth inhibition (SUDIPGXIII) was 52.5%.
For O=S(=O)(O)NC1CCCCC1, the growth inhibition (DIPGX29) was 0.811%, the growth inhibition (DIPGX37) was 0.93% and the growth inhibition (DIPGX7) was 1.03%. For the same compound, the growth inhibition (DIPGX9) was 0.594%, the growth inhibition (HGGX39) was 2.81% and the growth inhibition (HGGX6) was 1.56%. For the same compound, the growth inhibition (HNSC) was 0.385%, the growth inhibition (SUDIPGIV) was 0.0436% and the growth inhibition (SUDIPGVI) was 0.0298%. For the same compound, the growth inhibition (SUDIPGXIII) was -1.99%.
In the case of CC(C)OC(=O)OCOP(=O)(CO[C@H](C)Cn1cnc2c(N)ncnc21)OCOC(=O)OC(C)C, the growth inhibition (DIPGX29) is reported as -0.149%, the growth inhibition (DIPGX37) is reported as -0.362% and the growth inhibition (DIPGX7) is reported as 0.933%. It also gave a growth inhibition (DIPGX9) of 1.84%, a growth inhibition (HGGX39) of 4.93% and a growth inhibition (HGGX6) of 2.27%. For the same compound, the growth inhibition (HNSC) was 0.819%, the growth inhibition (SUDIPGIV) was 0.684% and the growth inhibition (SUDIPGVI) was 0.813%. The growth inhibition (SUDIPGXIII) was 1.94%.
In the case of CCCCCCCCCC(=O)N[C@@H](Cc1c[nH]c2ccccc12)C(=O)N[C@@H](CC(N)=O)C(=O)N[C@@H](CC(=O)O)C(=O)N[C@@H]1C(=O)NCC(=O)N[C@@H](CCCN)C(=O)N[C@@H](CC(=O)O)C(=O)N[C@H](C)C(=O)N[C@@H](CC(=O)O)C(=O)NCC(=O)N[C@H](CO)C(=O)N[C@@H]([C@H](C)CC(=O)O)C(=O)N[C@@H](CC(=O)c2ccccc2N)C(=O)O[C@@H]1C, the growth inhibition (DIPGX29) is reported as -2.71%, the growth inhibition (DIPGX37) is reported as -1.3% and the growth inhibition (DIPGX7) is reported as -0.801%. For the same compound, the growth inhibition (DIPGX9) was -2.61%, the growth inhibition (HGGX39) was -1.25% and the growth inhibition (HGGX6) was -2.93%. It also gave a growth inhibition (HNSC) of -6.45%, a growth inhibition (SUDIPGIV) of -2.57% and a growth inhibition (SUDIPGVI) of -3.09%. It also gave a growth inhibition (SUDIPGXIII) of -1.13%.
CN(C)CCC(c1ccccc1)c1ccccn1 (stereo not given) gave a growth inhibition (DIPGX29) of 1.43%, a growth inhibition (DIPGX37) of 4.57% and a growth inhibition (DIPGX7) of 2.52%. For the same compound, the growth inhibition (DIPGX9) was 0.794%, the growth inhibition (HGGX39) was 3.82% and the growth inhibition (HGGX6) was 3.28%. For the same compound, the growth inhibition (HNSC) was 1.8%, the growth inhibition (SUDIPGIV) was 1.78% and the growth inhibition (SUDIPGVI) was 2.2%. For the same compound, the growth inhibition (SUDIPGXIII) was 0.511%.
Work on N[C@@H](CSCCCO)C(=O)O yielded a growth inhibition (DIPGX29) of -3.76%, a growth inhibition (DIPGX37) of -2.47% and a growth inhibition (DIPGX7) of 0.0116%. It also gave a growth inhibition (DIPGX9) of -2.7%, a growth inhibition (HGGX39) of -4.4% and a growth inhibition (HGGX6) of -5.11%. For the same compound, the growth inhibition (HNSC) was 22.1%, the growth inhibition (SUDIPGIV) was -4.19% and the growth inhibition (SUDIPGVI) was -9.19%. For the same compound, the growth inhibition (SUDIPGXIII) was -0.641%.
